Screening data as filed in PubChem.
This is one part of a sample in which hits are shown more often than they occur.
MgrA-DNA mod: alters Staphylococcus aureus MgrA binding to DNA | fluorescence polarization | inhibition, % (no concentration beside the values) | actives 0.13% (n = 84,000) | AID 602314; in the data active = inhibition above about 30%, passing the limit was not always enough;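 note: 0% = protein plus DNA without compound and 100% = DNA alone without protein; higher means less MgrA bound to DNA so lower polarization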
Active calls of the source: *.

What do the screens show for `Oc1ccccc1C1C=CCC1` (stereo unspecified)?
MgrA-DNA mod: -3

What do the screens show for `CN1CCCc2cc(/C=C3\CC/C(=C/c4ccc5c(c4)N(C)CCC5)C3=O)ccc21`?
MgrA-DNA mod: 18

What do the screens show for `O=C(NCCCN1CCOCC1)c1cc2nc(-c3ccc(Cl)c(Cl)c3)cc(C(F)(F)F)n2n1`?
MgrA-DNA mod: -5

How did Cc1ccc(/C=C2/SC(=S)N(CCc3ccc(Cl)cc3)C2=O)o1 do in these assays?
MgrA-DNA mod: -2

How did Cc1cc(C)n(-c2ccc(C(=O)O)cc2)n1 do in these assays?
MgrA-DNA mod: -1

Results for COC(=O)c1ccc([C@@H]2Nc3c(C)cccc3[C@@H]3C=CC[C@@H]32)cc1 ?
MgrA-DNA mod: 0

How did CCOCC(=O)Nc1ccc(I)cc1 do in these assays?
MgrA-DNA mod: 0

What do the screens show for `CC1S/C(=C/c2nc3ccccc3s2)NC1=O` (stereo unspecified)?
MgrA-DNA mod: 6

What do the screens show for `COc1ccccc1/C=C(\C#N)c1ccc(-n2cccc2)cc1`?
MgrA-DNA mod: 1

How did CN(C)Cc1ccccc1C(O)c1ccccc1 (stereo unspecified) do in these assays?
MgrA-DNA mod: 0

What do the screens show for `CCc1cc2cc(C)cc(C)c2nc1SCC(=O)N1CCN(C(=O)c2ccco2)CC1`?
MgrA-DNA mod: 2

How did CNC(=S)Nc1ccc(C)cc1 do in these assays?
MgrA-DNA mod: -1

How did O=C(O)Cc1c[nH]c2ccccc12 do in these assays?
MgrA-DNA mod: 1

Results for CCn1cc(CNC)c(C)n1 ?
MgrA-DNA mod: 1

How did O=C(O)CCN1C(=O)/C(=C/c2ccco2)SC1=S do in these assays?
MgrA-DNA mod: 51*

What do the screens show for `Nc1ccc2c(c1)ncn2CCO`?
MgrA-DNA mod: -4

What do the screens show for `O=C1CC(=O)c2c1cccc2[N+](=O)[O-]`?
MgrA-DNA mod: 35

Results for CN1C(=O)/C(=C2\SC(=S)N(C3CCS(=O)(=O)C3)C2=O)c2cc(Br)ccc21 (stereo unspecified) ?
MgrA-DNA mod: 1

What do the screens show for `c1coc(-c2nc3ccccc3nc2-c2ccco2)c1`?
MgrA-DNA mod: 22

What do the screens show for `O=C(Nc1ccc2nc3c(=O)[nH]c(=O)[nH]c3nc2c1)C(F)(F)F`?
MgrA-DNA mod: 57*

What do the screens show for `O=C1c2ccccc2C(O)(c2ccccc2)N1c1ccc2c(c1)OCCO2` (stereo unspecified)?
MgrA-DNA mod: -4

How did O=C(CSc1nnc(Cc2ccccc2)o1)N(c1ccccc1)c1ccccc1 do in these assays?
MgrA-DNA mod: -1

How did O=C1CC(=O)c2ccc3c4c(ccc1c24)C(=O)CC3=O do in these assays?
MgrA-DNA mod: 93*

What do the screens show for `COC(=O)COc1ccc(/C=C2\C(=O)NC(=S)N(c3ccccc3)C2=O)cc1OC`?
MgrA-DNA mod: 8

How did COc1ccc(N2C(=O)/C(=C\c3ccc(C(C)C)cc3)C(=O)NC2=S)cc1 do in these assays?
MgrA-DNA mod: 0

What do the screens show for `O=C1c2cccc3c([N+](=O)[O-])ccc(c23)C(=O)N1Cc1cccnc1`?
MgrA-DNA mod: 60*

What do the screens show for `O=C1/C(=C/c2ccco2)SC(=S)N1CCc1ccccc1`?
MgrA-DNA mod: 5

What do the screens show for `CC(C)(C)OC(=O)NC1CCN(C(=O)c2ccco2)CC1`?
MgrA-DNA mod: -1

Results for Cc1ccc2oc(-c3ccc(NC(=O)C(F)(F)F)cc3)nc2c1 ?
MgrA-DNA mod: 0

How did O=C(CN1CCc2ccccc2C1)Nc1ccccc1 do in these assays?
MgrA-DNA mod: -3

What do the screens show for `COc1ccc(NC(=O)/C(C#N)=C/C=C/c2ccco2)cc1`?
MgrA-DNA mod: 2

What do the screens show for `Cc1ccc(N2C(=O)NC(=O)/C(=C/c3ccc(Br)o3)C2=O)cc1Cl`?
MgrA-DNA mod: 49*

What do the screens show for `Cc1[nH]c2ccc(C(=O)O)cc2c1CC(=O)O`?
MgrA-DNA mod: 6

How did O=C(Nc1ccc(N2CCOCC2)cc1)Nc1ccc2nc(-c3ccco3)c(-c3ccco3)nc2c1 do in these assays?
MgrA-DNA mod: 2

Results for CN1CCN(c2ccc(NC(=O)CSc3ccc(Cl)cc3)cc2)CC1 ?
MgrA-DNA mod: -1

Results for COc1cc(/C=C2/C(=O)N(c3ccc(F)cc3)N=C2C)ccc1OCc1ccc(F)cc1 ?
MgrA-DNA mod: 2

Results for COc1ccc(N(C)C(=S)Nc2ccc3nc(-c4ccco4)c(-c4ccco4)nc3c2)cc1 ?
MgrA-DNA mod: 60*

How did O=C(NCc1ccc2[nH]c3c(c2c1)CCCC3)c1ccc(F)c(F)c1 do in these assays?
MgrA-DNA mod: 1

How did N#CC(C(=O)N1CCCC1)C(=S)Nc1cccc(C(F)(F)F)c1 (stereo unspecified) do in these assays?
MgrA-DNA mod: -2

What do the screens show for `O=[N+]([O-])c1ccc(Cl)c(N=Cc2nc(-c3ccccc3Br)oc2O)c1`?
MgrA-DNA mod: 0

How did Clc1ccc(-c2nc(N3CCCCC3)c3ccccc3n2)cc1 do in these assays?
MgrA-DNA mod: 1

How did O=C(O)c1ccc(-c2ccccc2)cc1 do in these assays?
MgrA-DNA mod: 5

How did O=C(O)C1Nc2c(I)cccc2C2C=CCC12 (stereo unspecified) do in these assays?
MgrA-DNA mod: 101*

What do the screens show for `O=C(CS(=O)(=O)c1ccccc1)Nc1ccc(S(=O)(=O)N2CCCCC2)cc1`?
MgrA-DNA mod: -2

What do the screens show for `O=c1c2ccccc2c2ccccc2c(=O)n1Cc1cccnc1`?
MgrA-DNA mod: 3

Results for COC(=O)c1ccc2c3c(cccc13)CC2 ?
MgrA-DNA mod: 0

What do the screens show for `CCOc1ccc(N2CC(C(=O)OC(C)C(=O)c3ccccc3)CC2=O)cc1` (stereo unspecified)?
MgrA-DNA mod: -1

What do the screens show for `N#Cc1ccccc1Oc1ccccc1F`?
MgrA-DNA mod: -2

How did Cc1ccccc1-c1nnc(SCC(=O)Oc2c(C)cccc2C)o1 do in these assays?
MgrA-DNA mod: 1

What do the screens show for `S=C(NCC1CCCO1)N1CCN(C2CCCCC2)CC1` (stereo unspecified)?
MgrA-DNA mod: 4

How did O=C(c1ccc(Cl)cc1)C1CCNCC1 do in these assays?
MgrA-DNA mod: 0

What do the screens show for `CCOc1ccc(C(=O)NCC(=O)O)cc1`?
MgrA-DNA mod: 2

What do the screens show for `Cc1cc(C)c2nc(N3CCCN(C(=O)c4ccco4)CC3)c(C#N)cc2c1`?
MgrA-DNA mod: 49*

What do the screens show for `CC(C)c1ccc(NC(=O)CNS(=O)(=O)c2ccccc2)cc1`?
MgrA-DNA mod: 2

How did CCOc1cccc(OCC(F)(F)F)c1C#N do in these assays?
MgrA-DNA mod: -3

Results for Cc1ccc(C)n1-c1sccc1C(=O)O ?
MgrA-DNA mod: 89*

How did CN1CCCc2cc(CN)ccc21 do in these assays?
MgrA-DNA mod: 63*

Results for CC(C)c1ccc(S(=O)(=O)Nc2cc(SCC(=O)O)c(O)c3ccccc23)cc1 ?
MgrA-DNA mod: 90*

How did CN(C)C(=O)c1ccc(N(C)S(=O)(=O)c2ccccc2)cc1 do in these assays?
MgrA-DNA mod: 1

Results for Cc1ccc(C(=O)C2N=C(N)OC2c2ccccc2)cc1 (stereo unspecified) ?
MgrA-DNA mod: 11

Results for CCOC(=O)[C@@H]1Nc2ccc(C(=O)O)cc2[C@@H]2C=CC[C@H]12 ?
MgrA-DNA mod: 71*

Results for Cn1cnnc1SCc1nc2ccccc2[nH]1 ?
MgrA-DNA mod: 2

What do the screens show for `Cc1ccc(N2C(=O)C(C)(C)C(C)(C)C2=O)cc1`?
MgrA-DNA mod: 2
